{"source": "PubChem BioAssay (Tox21)", "note": "Results filed as inconclusive are left out. A number with no mark means an inactive call. The source made the active and inactive calls. Calls come from the whole dose curve; as a rule, active = well fitted activation curve with a large enough effect; inconclusive = small, poorly fitted or top-dose-only effect; inactive = flat fitted curve, though single readings scatter. % is set by controls: 0 for no effect and ±100 for the full control effect; potency is the fitted concentration of half-maximal effect.", "data": [{"experiment": "qHTS assay to identify small molecule phospholipidosis (PLD) inducers (AID 1259344)", "settings": "HepG2 phospholipidosis, LipidTOX Red imaging, 24 h; series mostly up to 38.3 µM; PLD induction: at the top concentration", "excerpt": "National Center for Advancing Translational Sciences [NCATS]\nDrug-induced Phospholipidosis (PLD) caused by cationic amphiphilic drugs is characterized by the appearance of unicentric or multicentric-lamellar bodies when viewed under electron microscope. Electron microscopy is the gold standard method for PLD detection, however, this method is time-consuming and labor intensive, making it unsuitable for evaluating a large set of compounds. A cell-based phospholipidosis assay has been developed using the LipidTox reagent in HepG2 cells and miniaturized into a 1536-well plate format. Drug induced phospholipid accumulation is stained with the LipidTox dyes in red color which then is determined using an automated high content screening system.\nHepG2 cells are dispensed at 900 cells/3 uL/well into Collagen I-coated 1536-well black-wall/clear-bottom assay plates (Greiner Bio-One, Monroe, NC) using the Multidrop Combi 8 channel dispenser (Thermo Fisher, Waltham, MA, USA). The assay plates are incubated at 37 C for 4 hours to allow the cell attachment. 3 uL of 1:500 LipidTOX Red dye is added using the dispenser, and then 23 nL compounds are added via a Wako Pintool station (Wako Automation, San Diego, CA). Amiodarone, a known PLD inducer, was used as a positive control and DMSO was used as a negative control. The assay plates were then incubated at 37 C for 24 hours.\nFor fixations, 4 uL of 8% paraformaldehyde fixative solution containing 10 ug/mL Hoechst 33342 in Dulbecco's phosphate-buffered saline (DPBS) is added using a Kalypsys washer/dispenser (Kalypsys, San Diego, CA, USA). After incubation at room temperature for 30 min, the assay plates are washed once with DPBS using a Kalypsys washer/dispenser. The assay plates are then sealed and stored at 4 C before imaging. The fluorescence intensities (595 nm excitation, 615 nm emission for LipidTOX; 352 nm excitation, 461 nm emission for Hoechst 33342) are measured using an ImageXpress Micro Widefield High Content Screening System (Molecular Devices, Sunnyvale, CA, USA) with a 20x Plan Fluor objective. Images are acquired for one site in each well and analyzed with the MetaXpress software (Molecular Devices) using the Transfluor module. Several algorithmic outputs, such as pit count per well, pit count per cell, pit integrated intensity per well, and pit integrated intensity per cell, are used for quantitative image analysis for PLD.", "values": [{"compound": "Cc1cccc(C)c1NC(=O)CN1CCCC1", "PLD induction": "0.723%"}, {"compound": "CCc1c(C)[nH]c2c1C(=O)C(CN1CCOCC1)CC2", "note": "(stereo not given)", "PLD induction": "-2.05% [at 15.5 µM]"}, {"compound": "CC(C(=O)O)c1ccc(/C=C2\\CCCCC2=O)cc1", "note": "(stereo not given)", "PLD induction": "-4.55%"}, {"compound": "CCCCCCCCCCCCCCCCN", "PLD induction": "0.853%"}, {"compound": "CC(=O)Nc1ccn(C2COC(COC(=O)c3ccccc3)O2)c(=O)n1", "note": "(stereo not given)", "PLD induction": "1.43% [at 1.53 µM]"}, {"compound": "CC(Cc1ccccc1)(NC(=O)CN)c1ccccc1", "note": "(stereo not given)", "PLD induction": "5.33%"}, {"compound": "Oc1ccc(CCNCCCCCCNCCc2ccccc2)cc1O", "PLD induction": "-4.62%"}, {"compound": "CCc1ccc(C(=O)C(C)CN2CCCCC2)cc1", "note": "(stereo not given)", "PLD induction": "5.92%"}, {"compound": "C[C@]12CCC(=O)C=C1[C@@H]1C[C@@H]1[C@H]1[C@@H]3[C@@H]4C[C@@H]4[C@@]4(CCC(=O)O4)[C@@]3(C)CC[C@@H]12", "Potency": "11.2 µM (active)"}, {"compound": "CC(C(=O)O)c1ccc2c(c1)Cc1cccnc1O2", "note": "(stereo not given)", "PLD induction": "0.483%"}, {"compound": "NC(=O)c1cc[n+](CC2=C(C(=O)[O-])N3C(=O)[C@@H](NC(=O)Cc4cccs4)[C@H]3SC2)cc1", "PLD induction": "2.27% [at 15.5 µM]"}, {"compound": "c1ccc(CCNc2nc(-c3ccccc3)cs2)cc1", "PLD induction": "-3.9%"}, {"compound": "Cc1c(Nc2ncccc2C(=O)O)cccc1C(F)(F)F", "PLD induction": "-0.492% [at 15.5 µM]"}, {"compound": "CCOCCn1c(N2CCCN(C)CC2)nc2ccccc21", "PLD induction": "-0.205%"}, {"compound": "Nc1ncnc2c1ncn2[C@@H]1O[C@H](CO)[C@@H](O)[C@H]1O", "PLD induction": "-0.0146%"}, {"compound": "CCCc1nc(C)c2c(=O)[nH]c(-c3cc(S(=O)(=O)N4CCN(CC)CC4)ccc3OCC)nn12", "PLD induction": "0.726%"}, {"compound": "CC(=O)CC/C=C(\\C)CC/C=C(\\C)CC/C=C(\\C)CCC=C(C)C", "PLD induction": "-2.77%"}, {"compound": "C/C=C1\\[C@H]2C=C(C)C[C@]1(N)c1ccc(=O)[nH]c1C2", "PLD induction": "1.59%"}, {"compound": "O=C(OC1C[C@H]2CC[C@@H](C1)[N+]21CCCC1)C(O)(c1ccccc1)c1ccccc1", "note": "(stereo not given in full)", "PLD induction": "0.367%"}, {"compound": "C[C@@H](O)[C@H]1C(=O)N2C(C(=O)O)=C(S[C@@H]3CN[C@H](CNS(N)(=O)=O)C3)[C@H](C)[C@H]12", "PLD induction": "-0.31%"}, {"compound": "O=C(O)CCc1nc2ccccc2[nH]1", "PLD induction": "-0.421%"}, {"compound": "COc1cc(C)c(Cc2cnc(N)nc2N)cc1OC", "PLD induction": "-0.329%"}, {"compound": "CCN(CCCCOC(=O)c1ccc(OC)c(OC)c1)C(C)Cc1ccc(OC)cc1", "note": "(stereo not given)", "PLD induction": "2.82% [at 15.5 µM]"}, {"compound": "CC1=C(C)C(=O)C(CCCCC#CCCCC#CCO)=C(C)C1=O", "PLD induction": "2.11%"}, {"compound": "CC(=O)Oc1cccc2c1C(=O)c1c(OC(C)=O)cc(C(=O)O)cc1C2=O", "PLD induction": "0.185%"}, {"compound": "CC(C)C[C@H](NC(=O)[C@H](Cc1ccccc1)NC(=O)c1cnccn1)B(O)O", "Potency": "inactive"}, {"compound": "COc1ccc(C(=O)c2ccc(C)cc2)c(O)c1", "PLD induction": "0.5%"}, {"compound": "O=C(O)c1cccnc1Nc1cccc(C(F)(F)F)c1", "PLD induction": "-0.388%"}, {"compound": "CC(=O)OCC(=O)[C@@]1(O)CC[C@H]2[C@@H]3CCC4=CC(=O)C=C[C@]4(C)[C@@]3(F)[C@@H](O)C[C@@]21C", "PLD induction": "-0.391% [at 15.5 µM]"}, {"compound": "CC(C)(C(=O)O)c1ccc(C(O)CCCN2CCC(C(O)(c3ccccc3)c3ccccc3)CC2)cc1", "note": "(stereo not given)", "PLD induction": "3.52%"}, {"compound": "Cc1ccc2c(Cl)cc(Cl)c(O)c2n1", "PLD induction": "0.648% [at 1.53 µM]"}, {"compound": "CC(C)(C)NCC(O)COc1ccc(NC(=O)NC2CCCCC2)cc1", "note": "(stereo not given)", "PLD induction": "12.6%"}, {"compound": "C[C@H](CN1CCCC1)C(=O)c1ccc(C(F)(F)F)cc1", "PLD induction": "-1.6%"}, {"compound": "Clc1ccccc1-c1nc(-c2ccncc2)no1", "PLD induction": "1.61%"}, {"compound": "CCCCCCCCCCCCSCCOCCO", "PLD induction": "0.646%"}, {"compound": "C/C(=C(\\CCO)SS/C(CCO)=C(\\C)N(C=O)Cc1cnc(C)nc1N)N(C=O)Cc1cnc(C)nc1N", "PLD induction": "-0.0149%"}, {"compound": "CC1(COc2ccc(CC3SC(=O)NC3=O)cc2)CCCCC1", "note": "(stereo not given)", "PLD induction": "3.78%"}, {"compound": "CC[C@H](NC(C)C)[C@H](O)c1ccc(O)c2[nH]c(=O)ccc12", "PLD induction": "-0.554%"}, {"compound": "Cc1c(Cl)cccc1Nc1ccccc1C(=O)O", "PLD induction": "1.5%"}, {"compound": "Nc1ccc(C(=O)Oc2ccccc2)c(O)c1", "PLD induction": "-1.38%"}]}]}
